Source: PubChem BioAssay
Epigenetic derep = epigenetic control regulation, reporter derepression; murine LDR cells, GFP reporter derepression, 30 h; Potency, µM (series often up to 53.9 µM), hits mostly activators; hit rate 0.2% among 280,000; AID 1865; note: nearly all actives have a fitted effect of over 60% in size
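Reporter derepression read as number of fluorescent GFP-positive objects, 20-120 um in size, counted by laser-scanning cytometer. Mouse LDR line with an epigenetically silenced CMV-GFP locus; compound incubation 30 h, 37 C.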
PINK1 expr mod = PINK1 expression modulation; hit rate 0.2% among 410,000; Potency, µM (doses to about 76.6 µM), actives largely listed as activators; PINK1 immunofluorescence, high-content cytometry, 24 h; active = well fitted activation curve with a large enough effect; inconclusive = small, poorly fitted or top-dose-only effect; cell line not stated here; note: nearly all actives have a fitted effect of over 65% in size
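Decision-based qHTS: stable cells, 24 h exposure to five compound concentrations, CCCP as control. Fixed cells stained for PINK1 plus nuclear, mitochondrial and cell markers, cytometer read.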
HTT aggregate = reduces HttQ103-GFP aggregates in PC12 cells; PC12 HttQ103-GFP aggregates, Acumen cytometry, 40 h; Potency, µM (highest dose often 46.1 µM), hits mostly inhibitors; hit rate 1.1% among 220,000; AID 1688; note: nearly all actives have a fitted effect of over 60% in size
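Compounds (qHTS titration) were added to PC12 cells expressing an ecdysone-driven HTT exon 1 Q103–GFP fusion after induction with 100 nM tebufenozide. Aggregate formation was measured as GFP objects in cell lysates.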
HTT ATP protect = Huntington cell model cytoprotection by ATP luminescence. PC12 HTT-Q103 induced, cytoprotection, ATP luminescence, 40 h. Potency, µM (top dose mostly 56.4 µM), hits mostly activators. hit rate 0.14% among 230,000. AID 1471; note: nearly all actives have a fitted effect of over 45% in size
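Compounds were screened for protection of PC12 cells against cell death after tebufenozide induction (100 nM final) of mutant Huntingtin exon 1 (Q103) fused to GFP.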
Of the large screens only hits and unclear results are named; the others gave an inactive call; ! = a repeat was not active. This is one part of a sample in which hits are shown more often than they occur. Unless noted, calls come from the whole dose curve; as a rule, active = well fitted curve in the direction sought with a large enough effect; inconclusive = small, poorly fitted or top-dose-only effect, or another doubt; inactive = no such curve, though single readings can be large; an effect the other way counts as inactive or inconclusive.

COc1ccc(CNC(=O)CN(C(=O)CCC(=O)Nc2ccccn2)c2cc(C)ccc2C)cc1	none (no result: Epigenetic derep, HTT aggregate, HTT ATP protect)
COc1ccc(/C=C2/SC(=S)N(CCC(=O)N3CCN(C)CC3)C2=O)cc1	none (no result: Epigenetic derep, HTT aggregate, HTT ATP protect)
COc1ccc(F)c(CN2CCOc3ccc(CN4CCC(Oc5cccnc5)CC4)cc3C2)c1	none (no result: Epigenetic derep, HTT aggregate, HTT ATP protect)
CC(C)Cn1c(N)c(C(=O)COC(=O)CC23CC4CC(CC(C4)C2)C3)c(=O)n(C)c1=O	HTT aggregate 7.1µM
Cc1ccc([N+](=O)[O-])cc1N=Nc1c(C)[nH]n(C(N)=S)c1=O	none (no result: Epigenetic derep, HTT aggregate, HTT ATP protect)
CCCC(=O)N1CCN(c2ccc(C(=O)c3ccc(OC)c(Br)c3)cc2F)CC1	none (no result: PINK1 expr mod)
O=C(N/N=C/c1ccccc1O)c1cccc(C(F)(F)F)c1	HTT aggregate 2.51µM (no result: HTT ATP protect)
COc1ccc(N2CCN(C(=S)Nc3ccccc3)CC2)cc1	none (no result: Epigenetic derep, HTT aggregate, HTT ATP protect)
CN(Cc1ccccc1)S(=O)(=O)c1ccc(NC(=O)c2cc(=O)c3ccccc3o2)cc1	none (no result: HTT aggregate, HTT ATP protect)
CCCCNc1c(-c2ccc(Sc3ccc(OC)cc3)cc2)nc2cc(C)ccn12	PINK1 expr mod 28µM (no result: Epigenetic derep, HTT aggregate, HTT ATP protect)
CC1=C(C(=O)OCc2ccccc2)C(c2cccnc2)n2nnnc2N1 (centres undefined)	none
CCc1ccc(NC(=O)Cn2c(=O)oc3cc(S(=O)(=O)NCc4ccccc4)ccc32)cc1	none (no result: HTT aggregate, HTT ATP protect)
COc1ccc(N2C(=O)CC3(CCCC3)CC2=O)cc1	HTT ATP protect 3.2µM
CCn1cc(C(=O)N2CCN(c3ccccc3OC)CC2)c(=O)c2cc(S(=O)(=O)N3CCCCC3)ccc21	none (no result: HTT aggregate, HTT ATP protect)
Cc1ccc(S(=O)(=O)Nc2ccc3nc(C)sc3c2)cc1	HTT aggregate 14µM
COc1cccc(Nc2ncc3nc(-c4cn(C)c5ccccc45)c(=O)n(C[C@H]4CCCO4)c3n2)c1	PINK1 expr mod 2.5µM, HTT ATP protect inconclusive (no result: Epigenetic derep, HTT aggregate)
O=C(c1ccc(NS(=O)(=O)c2ccccc2)cc1)N1CCCCCC1	none (no result: Epigenetic derep, HTT aggregate, HTT ATP protect)
CCOC(=O)c1c(C)[nH]c(C)c1C(=O)CSc1nc2ccccc2c(=O)n1-c1ccc(Cl)cc1	HTT aggregate 20µM (no result: HTT ATP protect)
N#Cc1cc([N+](=O)[O-])cnc1N(CCO)CCO	HTT aggregate 13µM
CC(=O)N1CCN(c2nc(-c3ccco3)c3c(c2C#N)CC(C)(C)SC3)CC1	HTT aggregate 13µM
O=C1N/C(=N\N=C\c2ccccn2)SC1Cc1cccc(SC(F)F)c1 (centres undefined)	HTT aggregate 5.62µM
N#Cc1c(NC(=S)NC(=O)c2ccccc2)sc2c1CCN(CCc1ccccc1)C2	Epigenetic derep 5.6µM (no result: PINK1 expr mod)
O=C(NCc1ccc2c(c1)OCO2)C1CCCN(S(=O)(=O)c2cccnc2)C1 (centres undefined)	HTT aggregate 32µM
O=c1c(Cl)cc(Cl)nn1-c1ccccc1	HTT aggregate 17.8µM
COc1cc([N+](=O)[O-])cc(/C=N/NC(=O)C(C)Nc2cccc(C)c2)c1O (centres undefined)	HTT aggregate 10µM
COc1ccc(Nc2nc(N)c3ccccc3n2)c(OC)c1	none (no result: Epigenetic derep, HTT aggregate, HTT ATP protect)
Cc1cc(C)c(O)c(-c2cc(C(=O)Nc3ccc(S(=O)(=O)N4CCOCC4)cc3)[nH]n2)c1	HTT aggregate 20µM
CC(NC(=S)Nc1ccc(S(=O)(=O)N2CCOCC2)cc1)C1CC2CCC1C2 (centres undefined)	PINK1 expr mod 40µM, HTT aggregate inconclusive
CC[n+]1c(/C=C(\C)Nc2ccccc2)sc2ccccc21	none
O=C1CC(SCc2nc3ccccc3[nH]2)C(=O)N1c1cccc(F)c1 (centres undefined)	HTT aggregate 4µM, HTT ATP protect inconclusive
Cc1cc(C)n(-c2ccc3cccc(NS(C)(=O)=O)c3n2)n1	HTT aggregate 8.9µM
O=C(Nc1cccc(F)c1)c1c(O)c2ccccc2[nH]c1=O	none (no result: Epigenetic derep, HTT aggregate, HTT ATP protect)
Cc1ccc(-c2nc3cccnc3s2)cc1NS(=O)(=O)c1ccc2c(c1)CCCC2	none (no result: HTT ATP protect)
O=C(O)c1ccc(CS(=O)c2cccc(C(F)(F)F)c2)o1 (centres undefined)	HTT aggregate 13µM
O=C1C(Cl)=C(Nc2ccccc2)C(=O)c2ccccc21	HTT aggregate 13µM
CCN(CC)C(CNC(=O)CSc1nnnn1-c1ccc(C)c(C)c1)c1ccco1 (centres undefined)	none (no result: Epigenetic derep, HTT aggregate, HTT ATP protect)
Cn1c(=O)c(-c2ccccc2)nc2cncnc21	none (no result: Epigenetic derep, HTT aggregate)
Brc1ccc(N/N=C(/N=Nc2nn[nH]n2)c2ccccc2)cc1	HTT aggregate 7.1µM
Cc1ncc([N+](=O)[O-])n1CC(=O)Nc1ccccc1Cl	none (no result: Epigenetic derep, HTT aggregate, HTT ATP protect)
COC(=O)[C@@]1(Cc2ccccc2-c2ccco2)C=C[C@H](C)[C@@H](c2ccccc2)N1C(=O)C(F)(F)F	HTT ATP protect 10µM (no result: PINK1 expr mod, HTT aggregate)
O=C1/C(=C/c2ccc(O)cc2)SC(=S)N1Cc1cccnc1	PINK1 expr mod 35.5µM (no result: HTT ATP protect)
O=C(/C(=C/c1ccc(Cl)cc1)c1nc2ccccc2[nH]1)c1ccccc1	HTT aggregate 5µM
CN(C1CCCCC1)S(=O)(=O)c1ccc(NC(=O)C2CCCCC2)cc1	HTT aggregate 1.8µM
Cc1nn(C)c(C)c1CN(C)S(=O)(=O)c1ccc2ccccc2c1	HTT aggregate 7.94µM, HTT ATP protect inconclusive
COc1ccccc1-n1c(=O)oc2ccc(Cl)cc2c1=O	PINK1 expr mod inconclusive, HTT aggregate 7.1µM
O=C(c1nnsc1S(=O)c1ccc(Cl)cc1)N1CCOCC1 (centres undefined)	HTT aggregate 11.2µM
O=C(CCN1C(=O)COc2ccccc21)NCCCN1CCN(c2ccccc2F)CC1	HTT aggregate 3.2µM (no result: PINK1 expr mod)
C/C(=C\c1ccco1)C1C(C#N)=C(N)Oc2n[nH]c(-c3ccc(C)cc3)c21 (centres undefined)	PINK1 expr mod inconclusive, HTT ATP protect 3.5µM
Cc1cccc(C)c1NC1=C(Cl)C(=O)OC1OC(C)C (centres undefined)	none
NC(=O)c1ccc[n+]([C@@H]2OC(COP(=O)([O-])OP(=O)(O)OCC3OC(n4cnc5c(N)ncnc54)C(O)C3O)C(O)C2O)c1 (some centres undefined)	HTT ATP protect inconclusive (no result: PINK1 expr mod, HTT aggregate)
Cc1ccc(-c2csc(=Nc3cccnc3)n2CCCN2CCCC2=O)cc1C	none
O=C(O)c1ccc(CSc2nnc(-c3ccncc3)n2CC2CCCO2)cc1 (centres undefined)	none
C/C(=C\c1ccco1)C1C(C#N)=C(N)Oc2n[nH]c(-c3ccccc3)c21 (centres undefined)	none
CNC(=O)c1nnsc1S(=O)(=O)c1ccc(Cl)cc1	HTT aggregate 3.16µM
Cc1ccccc1N1Cc2ccccc2C1=O	none (no result: Epigenetic derep, HTT aggregate, HTT ATP protect)
CC(=O)Nc1sc2c(c1-c1nc3ccccc3s1)CCN(C(C)C)C2	Epigenetic derep 4µM, HTT aggregate inconclusive
COc1c(Cl)c(=O)oc2ccc(Cl)cc12	none (no result: Epigenetic derep, HTT aggregate, HTT ATP protect)
O=c1cc(CSc2ccc(Cl)cc2)nc2nc[nH]n12	none
O=C(Nc1nnc(C(F)(F)F)s1)c1ccc(Br)s1	PINK1 expr mod inconclusive, HTT aggregate 5.6µM (no result: HTT ATP protect)
COc1ccc(CCNC(=S)N2CCC(Cc3ccccc3)CC2)cc1OC	HTT aggregate 22µM
COC(=O)C1(C(=O)OC)C[C@@H]2CON=C2[C@H]1c1ccccc1	HTT ATP protect 20µM! (no result: PINK1 expr mod, HTT aggregate)
O=C(c1ccc(CS(=O)c2ccccc2Cl)o1)N1CCN(c2cccc(C(F)(F)F)c2)CC1 (centres undefined)	none (no result: HTT aggregate, HTT ATP protect)
CCOCCn1c(CN2CCN(c3cccc(Cl)c3)CC2)nc2c1c(=O)n(C)c(=O)n2C	none
COc1cc(/C=C2/NC(=O)N(CC(=O)Nc3cccc(C)c3)C2=O)ccc1OCC(N)=O	none
